HT1080 IDH1KD tx: HT-1080 IDH1 knockdown cell toxicity (counter line); HT-1080 IDH1 knockdown viability, ATP luminescence, 48 h; Potency, µM (doses to about 46.1 µM), inactives show at the highest dose activity, negative = toxicity, hits mostly cytotoxic; 360,000 tested, 2% active;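 also: potency is read from the fitted curve at half-maximal effect; 0% = DMSO wells and -100% = cell-free medium wells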
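% activity derives from luminescence (CellTiter-Glo), normalised to DMSO and no-cell wells. HT-1080-IDH1KD cells, 750/well, had 48 h compound exposure at 37 °C.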
DT40 TDP1 no CPT: qHTS for Inhibitors of human tyrosyl-DNA phosphodiesterase 1 (TDP1): qHTS in cells in absence of CPT; DT40 Tdp1-/- hTDP1 cells, no CPT, ATP luminescence, 48 h; Potency, µM (doses to about 46.2 µM), for the others: at the highest dose activity change, negative = growth inhibition, most hits filed as inhibitors; 420,000 tested, 15% active; AID 686978, 2013; also: potency is read from the fitted curve at half-maximal effect; nearly all actives have a fitted effect of over 55% in size
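Stably hTDP1-transfected Tdp1-null chicken DT40 cells were treated with library compounds minus camptothecin and grown for at least 48 hr at 37 °C, after which cellular ATP was quantified by luminescence.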
ELG1 repair inh: ELG1-dependent DNA repair inhibition; HEK293T ELG1-luciferase reporter, luminescence, 16 h; DNA damage induced by 5-fluorouridine; Potency, µM (highest dose often 46.1 µM), for inactives: at the top dose activity change, negative = inhibition, hits mostly inhibitors; 330,000 tested, 2.3% active; AID 504467; also: potency is read from the fitted curve at half-maximal effect; nearly all actives have a fitted effect of over 55% in size
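Luminescence from the luciferase reporter, measured 30 min after ONE-Glo reagent at room temperature, was the read-out. Beforehand, 2,000 cells per well were exposed for 16 hr at 37 °C to 5-fluorouridine together with compound or vehicle.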
IL1B secr inh: inflammasome signaling inhibition, IL-1 beta readout; 360,000 tested, 4.7% active; activity change, % at 57.5 µM; THP-1 LPS/ATP IL-1B secretion, AlphaLISA, 16 h; hits give low values; AID 743279; in the data active = activity change below about -50%; inconclusive = mostly about -30% to -49%
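THP-1 cells pretreated 1 hr with compounds (up to 57.5 uM final), then stimulated with LPS (250 ng/mL final) plus ATP (1.25 mM final); secreted IL-1B measured by AlphaLISA after 16 hr, decreased signal indicating inhibition.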
HT1080NT lethal: kills 2HG-producing HT-1080-NT fibrosarcoma cells. 360,000 tested, 1.6% active. Potency, µM (doses to about 46.1 µM), inactives show at the top dose activity, negative = less viability, most hits filed as cytotoxic. HT-1080-NT fibrosarcoma viability, CellTiter-Glo ATP luminescence, 48 h;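 also: NT is the 2HG producing partner of a matched IDH1 knockdown line; potency is read from the fitted curve at half-maximal effect; 0% = DMSO-treated cells and -100% = media-only wells without cells; nearly all actives have a fitted effect of over 55% in size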
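Toxicity toward the 2HG-producing NT line was scored as %Activity, normalised to DMSO and no-cell wells, from CellTiter-Glo luminescence after 48 hours' treatment.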
DT40 TDP1 CPT: growth inhibition of DT40 Tdp1-/-;hTDP1 cells with camptothecin (screen for TDP1 inhibitors) | chicken DT40 Tdp1-/-;hTDP1 cells + 20 nM CPT, ATP luminescence, 48 h | Potency, µM (highest dose often 46.2 µM), without a hit: at the highest dose activity change, negative = growth inhibition, actives largely listed as inhibitors | 420,000 tested, 12% active | AID 686979; also: potency is read from the fitted curve at half-maximal effect; nearly all actives have a fitted effect of over 55% in size
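Cell growth measured by CellTiter-Glo luminescence after a minimum 48 h, 37 C compound exposure with 20 nM CPT in Tdp1-knockout DT40 cells stably expressing hTDP1, seeded 400/well; qHTS titration format.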
Starred values were filed as active, the others as inactive; i = inactive; ? = inconclusive; . = no result shown; [ ] = dose if it differs, or a comment. Rows were chosen to be rich in hits. Some 19% of all compounds tested hit in one or more screens of this group. Unless noted, calls follow the shape of the dose curve; as a rule, active = well fitted curve in the direction sought with a large enough effect; inconclusive = small, poorly fitted or top-dose-only effect, or another doubt; inactive = no such curve, though single readings can be large; an effect the other way counts as inactive or inconclusive. Unless noted, % is scaled to controls: 0 for no effect and ±100 for the full control effect.

SMILES	HT1080 IDH1KD tx	DT40 TDP1 no CPT	ELG1 repair inh	IL1B secr inh	HT1080NT lethal	DT40 TDP1 CPT
CCC(=O)N(c1nnc(SCC(=O)Nc2ccc(N3CCOCC3)cc2)s1)C1CC1	15%	21%	-1%	3	7%	-5%
O=C(Nc1ccc(S(=O)(=O)Nc2ccc(F)cc2)cc1)c1ccc(CN2CCOCC2)cc1	?	18µM*	?	?	-26%	?
CC(=O)C1=C(C)NC(SCC(=O)c2ccc(Cl)cc2Cl)=C(C#N)C1c1ccco1 (stereo unspecified)	?	?	?	-54*	?	?
c1ccc2c(c1)CCCC2C1=NCCN1 (stereo unspecified)	8%	-11%	-6%	3	?	-26%
Cc1ccc(C)c(N2CCN(C(=O)c3ccc4[nH]c(C)c(C)c4c3)CC2)c1	.	12µM*	.	.	.	12µM*
CC(C)(C)c1ccc(C(=O)N2CCNCC2)cc1	-4%	-22%	10%	-3	-3%	-23%
CCn1c(CN2CCC(C)CC2)nc2cc(NC(=O)c3cccc([N+](=O)[O-])c3)ccc21	.	23µM*	.	.	.	15µM*
CCCn1nc(C(=O)OCC(=O)Nc2ccc(C)cc2)c2ccccc2c1=O	23%	-8%	-1%	0	16%	-9%
CCOC(=O)c1sc(NC(=O)CN2C(=O)NC3(CC(C)CC(C)(C)C3)C2=O)c(C(=O)OCC)c1C (stereo unspecified)	6%	10µM*	-28%	?	10%	9.2µM*
Cc1ccoc1C(=O)NCCNc1ccc(Cl)cc1[N+](=O)[O-]	3%	-30%	4%	-59*	0%	-23%
O=C(Nc1ccc(OC(F)(F)F)cc1)Nc1cccc([N+](=O)[O-])c1	?	4.1µM*	?	-106*	?	2.9µM*
CC(CN1CCN(C)CC1)OC(=O)c1ccc(Cl)cc1 (stereo unspecified)	-22%	-5%	11%	-84*	-13%	-7%
O=c1c(C(c2ccc(Br)cc2)c2c(O)nc3n(c2=O)CCCS3)c(O)nc2n1CCCS2	9%	-10%	9%	20	0%	-101%
CC(=O)Nc1cc(-c2ccccc2N(C)C)cn2c(-c3cccc(C(F)(F)F)c3)cnc12	?	?	.	-21	?	?
O=C(N/N=C/c1ccccc1OCc1ccccc1)c1cccnc1	-15%	29µM*	-1%	9	-4%	?
O=C1Nc2ccccc2OCc2c1cccc2[N+](=O)[O-]	4%	3%	3%	66	10%	1%
C[n+]1ccnc2cc(Cl)ccc21	.	0.71µM*	.	.	.	0.63µM*
COc1cc(Cl)c(CN2CCCC(CO)(Cc3cccc(Cl)c3)C2)cc1OC (stereo unspecified)	-25%	?	-26%	11	-26%	18µM*
CCN1C(=O)CC(CC(=O)N2CCCCC2c2nccs2)(c2ccccc2C)C1=O (stereo unspecified)	.	-12%	.	.	.	-2%[9.04 µM]
Cc1ccccc1CNC(=O)CN1C(=O)C2CCCCN2c2ccc(C(=O)N3CCCC3)cc21 (stereo unspecified)	.	-26%	.	.	.	-15%
O=C(NC(=S)Nc1ccccc1C(=O)O)c1cncc(Br)c1	19%	?	2%	-7	21%	?
CCCc1[nH]nc2c1C(c1cc(OC)cc(OC)c1)C(C#N)=C(N)O2 (stereo unspecified)	13%	-13%	8%	?	22%	-5%
Cc1nc(NCc2cnn(C)c2)sc1-c1ccn(-c2cccc(F)c2)n1	.	-24%	.	.	.	22%[9.04 µM]
Cc1c(Cl)cccc1-n1nnc(-c2nc(-c3ccc4c(c3)OCO4)no2)c1C	.	?	.	.	.	23µM*
CC(=O)Nc1ccc(/C=N/Nc2nc3ccccc3[nH]2)cc1	?	-9%	?	-94*	?	-30%
SMILES	HT1080 IDH1KD tx	DT40 TDP1 no CPT	ELG1 repair inh	IL1B secr inh	HT1080NT lethal	DT40 TDP1 CPT
O=C(c1ccc2c(c1)OCO2)[C@@H]1[C@@H]2C(=O)N(C3CCCCC3)C(=O)[C@@H]2C2c3ccccc3C=CN21 (stereo partly specified)	0%	16µM*	0%	-17	-11%	?
O=C(CSc1nnnn1-c1ccc2c(c1)OCCO2)Nc1nc2c(s1)CCCC2	-3%	?	21µM*	?	?	?
COc1ccc(-c2cc(-c3ccccc3)nc(N)n2)c(O)c1	?	?	.	?	-1%	?
COc1cccc(CN2CCc3nc(Nc4ccc5c(c4)OCCO5)ncc3C2)c1OC	.	8.2µM*	.	.	.	21µM*
Cc1cccc(N2CCN(C(=O)c3c(C)oc4ncnc(N5CCOCC5)c34)CC2)c1C	.	-21%	.	.	.	0%
CCOC(=O)c1c(C)oc2ncnc(N3CCN(c4ccccc4OC)CC3)c12	.	16µM*	.	.	.	?
Cc1cccc(Cn2cc3c(=O)n(CC(=O)Nc4ccc(C)c(F)c4)nc-3c3cc(F)ccc32)c1	.	-21%	.	.	.	6%
Cn1cc(-c2nc3cnc(Oc4ccccc4)nc3n(C)c2=O)c2ccccc21	.	6%	.	.	.	3%
CCOc1ccccc1CNC(=O)Cn1ccc2cc(S(=O)(=O)N3CCCC3)ccc21	?	23µM*	2%	?	-30%	18µM*
Cc1ccc(S(=O)(=O)N2CCC(C(=O)N3CCc4ccccc43)CC2)cc1	15%	?	0%	i	14%	?
COc1ccccc1C(=O)N/C(=C\c1ccc(Br)cc1)C(=O)NCCO	-4%	-16%	3%	-2	-3%	5%
CCC(C)(C)C1CCC(=NNC(=S)Nc2ccccc2)CC1 (stereo unspecified)	-8%	15µM*	6%	-5	2%	?
COc1ccc(OCC(=O)N2CCCC(CO)(CCOc3ccccc3)C2)cc1 (stereo unspecified)	-4%	-2%	?	6	0%	-12%
Cc1ccc(CNC2CCCCC2)s1	3%	-4%	5%	-19	1%	4%
O=C(CSc1ncnc2c1nnn2Cc1ccccc1F)NCC1CCCO1 (stereo unspecified)	?	-25%	7%	-90*	-17%	?
Cc1cc(S(=O)(=O)NC2CCN(Cc3ccccc3)CC2)c(C)cc1Cl	21µM*	?	6%	-96*	?	?
